# In PubChem BioAssay (NCATS):
# Several values for one entry are separate records, joined by “and”; a condition that tells them apart may be missing. Equal values may be shown once. Records with an inconclusive call do not appear. A call without a number means that no potency is given here. Activity calls are given as the source filed them. Calls come from the whole dose curve; as a rule, active = well fitted cell-killing curve with a large enough effect; inconclusive = small, poorly fitted or top-dose-only effect, or effect the other way; inactive = no such curve, though single readings can be large or run the other way.
# Assay: Viability qHTS for spleen associated tyrosine kinase inhibitor (SYKi) drug resistant MV4-11 cells (AID 1963824); note: nearly all actives have a fitted effect of over 35% in size
# Conditions: SYKi-resistant MV4-11 viability, CellTiter-Glo, 72 h; series mostly up to 45 µM
# Source text: Department of Medicine, Hematology/Oncology
# University Hospital Frankfurt, Germany.
# Trials have shown promising clinical activity of the selective SYK inhibitor entospletinib in patients with high expressing HOXA9/MEIS1 acute leukemias. As the development of resistance mechanisms is a common problem in the use of targeted drugs, we performed a chemical library screen to identify drug sensitivities in SYK inhibitor resistant AML cells. […] Glucocorticoids are potent immunosuppressants which work in part by inhibiting the transcription of cytokine genes.
# Described herein is a viability screen to look for activity in the SYK inhibitor drug resistant cell line against four NCATS compound libraries (MIPE 5.0, NPC, NPACT, and Kinase) totaling 11372 compounds. Active hits were reacquired for confirmation and further secondary assay testing.
# SEQUENCE No. (e.g., 1, 2, 3, etc.); […] (e.g., Cells, Incubation, Reagent, etc.); VALUE; DESCRIPTION.
# 1; Media; 2uL; white, solid-bottom Corning assay plate.
# 2; Compounds; 23nL; Echo acoustic dispenser.
# 3; Cell; 5uL; 500 cells per well.
# 4: Incubation; 72hr; 37 C, 5% CO2, 95% humidity.
# 5; Reagent; 3uL; CellTiter-Glo reagent (Promega).
# 6; Incubation; 10min; room temperature.
# 7; Detection; Luminescence; ViewLux plate reader (PerkinElmer).
# NOTES (numbers refer to Sequence numbers above
# 1. Quantitative high-throughput screening (qHTS) of small molecule compounds was conducted on drug resistant SYKi MV4-11 cell line.
# 2. Twenty-three nanoliter of small molecule compounds were added to each assay plates using the Echo acoustic dispenser (Beckman Coulter).
# 3. Cells were seeded into the assay plates at a final density of 500 cells in 5uL of media per well using the Multidrop Combi dispenser.
# 4. Plates were covered with stainless steel gasketed lids and incubated for 72 hours at standard cell culture conditions.
# 5. Viability was assessed by adding 3uL of CellTiter-Glo detection reagent (Promega).
# 6. Plates were covered with gasket lids and incubated for 10 minutes at room temperature.
# 7. Luminescence was measured on a ViewLux plate reader (PerkinElmer).
# Potency is the fitted concentration of half-maximal effect.
SMILES,"viability, % of control",Potency
CC(C)=CC1C[C@](C)(O)[C@@H]2[C@H]3CCC4[C@@]5(C)CC[C@H](O[C@@H]6OC[C@H](O)[C@H](O[C@@H]7O[C@H](CO[C@@H]8O[C@H](CO)[C@@H](O)[C@H](O)[C@H]8O)[C@@H](O)[C@H](O)[C@H]7O)[C@H]6O[C@@H]6O[C@@H](C)[C@H](O)[C@@H](O)[C@H]6O)C(C)(C)[C@@H]5CC[C@@]4(C)[C@@]34CO[C@@]2(C4)O1 (stereo not given in full),96.9% [at 9.25 µM] (inactive),–
CC(C)(C)c1[nH]cnc1/C=c1\[nH]c(=O)/c(=C/c2ccccc2)[nH]c1=O,–,0.0934 µM (active)
N#Cc1cc(NC(=O)Nc2nnc(-c3ccncc3)s2)ccc1-c1cn[nH]c1,–,inactive
O=C(c1ccccc1)c1ccccc1,–,inactive
C=C1CC[C@H]2[C@@](C)(CCC(OC3OC(CO)C(O)C(O)C3O)[C@@]2(C)CO)C1C(=O)CC1=CCOC1=O (stereo not given in full),–,inactive
COc1ccc(S(=O)(=O)Nc2cccnc2Nc2ccc(O)cc2)cc1,–,0.833 µM (active)
COc1cc(Nc2c(C#N)cnc3cc(OCCCN4CCN(C)CC4)c(OC)cc23)c(Cl)cc1Cl,–,944 nM (active) and 1.16 µM (active) and 590 nM (active)
C/C(=C\CCC(C)C1=CCC2(C)OC3=C(CC12)C(=O)C(O)CC3)CO (stereo not given),–,inactive
CCOc1ncc(S(=O)(=O)N2CCN(CC)CC2)cc1-c1nc2c(CC)n(CCOC)nc2c(=O)[nH]1,–,inactive
CO[C@H]1/C=C/O[C@@]2(C)Oc3c(C)c(O)c4c(O)c(c5c(nc6cc(C)ccn65)c4c3C2=O)NC(=O)/C(C)=C\C=C\[C@H](C)[C@H](O)[C@@H](C)[C@@H](O)[C@@H](C)[C@H](OC(C)=O)[C@@H]1C,–,14.8 µM (active)
COc1ccc2c(c1O)OC(C)(C)c1c-2ccc2c1C(=O)N(c1ccc(C(=O)c3ccccc3)cc1)C2=O,–,inactive
CC1CC(=O)C2=C(C1)C1OC1C1(O)C2C(=O)c2cccc(O)c2C1O (stereo not given),–,inactive
COc1cccc(OC)c1-c1ccc(C[C@H](NC(=O)c2c(Cl)cccc2Cl)C(=O)O)cc1,–,inactive
NC(=O)c1cnc2[nH]ccc2c1NC1C2CC3C[C@H]1CC(O)(C3)C2 (stereo not given in full),–,0.468 µM (active)
CC1OC(OC2C(OC3C(O[C@H]4CC[C@@]5(C)C(CC[C@]6(C)C5CC=C5C7CC(C)(C)CC(O)[C@]7(C)CC[C@]56C)C4(C)C)OC(C(=O)O)C(O)C3O)OCC(O)C2O)C(O)C(O)C1O (stereo not given in full),94.4% [at 9.25 µM] (inactive),–
C=C1C(=O)O[C@@H]2C[C@@]3(C)C[C@@H](O)C[C@H](C)C3=C[C@H]12,–,3.66 µM (active)
CCN1C(=O)CNc2ncc(-c3ccc(-c4ncn[nH]4)nc3C)nc21,–,0.742 µM (active)
Cc1c(CN2CCN(C(=O)C(C)O)CC2)sc2c(N3CCOCC3)nc(-c3cnc(N)nc3)nc12 (stereo not given),–,0.366 µM (active)
C[C@@H]1CC[C@H]2C(C)(C)[C@H](O)[C@H](O)C[C@]2(C)[C@@]12Cc1c(O)cc3c(c1O2)CNC3=O,–,inactive
NCC(=O)Nc1cncc(-c2nn3c(=O)cc(N4CCNCC4)nc3s2)c1,–,inactive

SMILES,"viability, % of control",Potency
O=C(O)CC(=O)OC[C@H]1O[C@@H](Oc2ccc3c(c2)OC[C@H]2c4cc5c(cc4O[C@@H]32)OCO5)[C@H](O)[C@@H](O)[C@@H]1O,–,inactive
CCOc1ccccc1C(N)=O,–,9.44 µM (active)
C=C1[C@H](OC(=O)/C=C(\C)CC)C[C@@H](C(C)C)[C@@H]2[C@H]([C@@H](C)OC(C)=O)C(=O)C[C@@H]12,–,13.2 µM (active)
Cc1c(-c2ccc(O)cc2)n(Cc2ccc(OCCN3CCCCCC3)cc2)c2ccc(O)cc12,–,23.7 µM (active) and 9.34 µM (active)
Cc1ncc([N+](=O)[O-])n1CC(O)CN1CCOCC1 (stereo not given),–,inactive
COC(=O)c1cc(Cl)c(NC(C)=O)cc1OC,–,inactive
CC1CCC23COC(=O)C2=CC(O)CC3C1(C)CCC1=CC(O)OC1=O (stereo not given),–,inactive
CC(C)C(=O)O[C@@H]1[C@@H](O)[C@@H](O[C@H]2O[C@H](CO)[C@@H](O)[C@H](O)[C@H]2O)O[C@H](CO)[C@H]1O,–,inactive
CC1CCC2C(C(=O)O)=CC3C(O)C(C)(C)CC123 (stereo not given),–,inactive
O=C(c1ccc(F)cc1)N1CCC[C@H](c2nc(-c3ccc(F)cc3)no2)C1,–,11.8 µM (active)
CC[C@H](C)[C@@H]([C@@H](CC(=O)N1CCC[C@H]1[C@H](OC)[C@@H](C)C(=O)N[C@@H](Cc1ccccc1)c1nccs1)OC)N(C)C(=O)[C@@H](NC(=O)[C@H](C(C)C)N(C)C)C(C)C,–,inactive
OCCn1cc(-c2ccc3c(c2)CC/C3=N\O)c(-c2ccncc2)n1,–,18.6 µM (active)
CCC(C)C(=O)O[C@H]1CCC=C2C=C[C@H](C)[C@H](CC[C@@H](O)C[C@@H](O)CC(=O)O)[C@H]21 (stereo not given in full),–,10 µM (active)
CC(C)(O)C1CC=C(C(=O)OC[C@H]2O[C@@H](Oc3cc(C(=O)O)cc(O)c3O)[C@H](O)[C@@H](O)[C@@H]2O)CC1 (stereo not given in full),–,inactive
C[C@@H]1O[C@@H](O[C@H]2[C@@H]3C=CO[C@@H](O[C@@H]4O[C@H](CO)[C@@H](O)[C@H](O)[C@H]4O)[C@@H]3[C@@]3(CO)O[C@@H]23)[C@H](OC(=O)/C=C/c2ccc(O)cc2)[C@H](O)[C@H]1O,–,inactive
CC(=O)O[C@H]1C[C@@]2(C)[C@@H](CC[C@H]3[C@@]4(C)C=CC(=O)[C@@H](C)[C@@H]4[C@H](OC(C)=O)C(=O)[C@@]32C)/C1=C(\CCC=C(C)C)C(=O)O,–,inactive
C[C@H](NC(=O)C(C)(C)Oc1ccc(C(F)(F)F)cn1)[C@@H](Cc1ccc(Cl)cc1)c1cccc(C#N)c1,–,9.2 µM (active)
N[C@@H](C(=O)N[C@@H]1C(=O)N2C(C(=O)O)=C(Cl)CS[C@H]12)c1ccccc1,–,0.686 µM (active)
CC1(C)CCCC2(C)c3c4c(c(=O)oc(=O)c3=CCC12)=CCC1C(C)(C)CCCC41C (stereo not given),–,inactive
CCC1=C[C@@H]2CN(C1)Cc1c([nH]c3ccccc13)[C@@](C(=O)OC)(c1cc3c(cc1OC)N(C)[C@H]1[C@@](O)(C(=O)OC)[C@H](OC(C)=O)[C@]4(CC)C=CCN5CC[C@]31[C@@H]54)C2,–,7.5 nM (active) and 64.5 nM (active)
